Assay results from PubChem BioAssay (NCATS).
Results filed as inconclusive are left out. Where a call stands in place of a potency, no number is given. Active and inactive are the calls of the source. Unless noted, calls follow the shape of the dose curve; as a rule, active = well fitted curve in the direction sought with a large enough effect; inconclusive = small, poorly fitted or top-dose-only effect, or another doubt; inactive = no such curve, though single readings can be large; an effect the other way counts as inactive or inconclusive.

Columns and labels:
[1] = qHTS to identify inhibitors of the type 1 interferon - major histocompatibility complex class I in skeletal muscle: primary screen against the NCATS Mechanism Interrogation Plate v5.0 (MIPE) Libary (AID 1347411); also: nearly all actives have a fitted effect of over 65% in size
Method in brief: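 Luminescence from HiBiT-tagged endogenous HLA-B*08:01 served as the MHC class I read-out. CRISPR-engineered C25cl48 human myoblasts received 4.0 ng/ml IFN-beta plus compound for 24 hrs, with an 11-point, 1:3 series topping at 46 uM final.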

[2] = Primary qHTS for inhibitors of nuclear receptor binding SET domain protein 2 (NSD2) in an isogenic RCH-ACV NSD2 p.E1099K mutant (9B) (AID 1645876); also: nearly all actives have a fitted effect of over 70% in size; also: potency is read from the fitted curve at half-maximal effect
[3] = target: Glutathione peroxidase 1 (Homo sapiens) (UniProt P07203); test: Primary qHTS Assay for Inhibitors of Recombinant Selenoprotein Glutathione Peroxidase 1 (GPX1) (AID 1845191); also: nearly all actives have a fitted effect of over 65% in size
Method in brief: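 Recombinant GPX1 (10 nM final) was preincubated with compound for 30 min at room temperature, then reacted with 1 mM GSH, 0.5 mM CHP, 0.5 mM NADPH and 100 nM glutathione reductase; NADPH fluorescence (340/450 nm) was read at 0 and 15 min.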

[4] = target: Phospholipid hydroperoxide glutathione peroxidase GPX4 (Homo sapiens) (UniProt P36969); test: Primary qHTS Assay for Inhibitors of Recombinant Selenoprotein Glutathione Peroxidase 4 (GPX4) (AID 1845192); conditions: outcome: dose series up to 50 µM unless noted; also: nearly all actives have a fitted effect of over 65% in size
Method in brief: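 GR-coupled readout: 100 nM GR, 1 mM GSH, 0.5 mM NADPH; NADPH fluorescence (ex 340/em 450 nm) read at t=0 and after 15 min RT. GPX4 200 nM, preincubated 30 min with compound; substrate 0.5 mM CHP.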

[5] = qHTS drug screen for cell cycle checkpoint inhibitors in PARPi-resistant BRCA-mutant ovarian cancer cell lines. (AID 1963452; calls by dose curve); conditions: PEO1/OlaR viability, CellTiter-Glo luminescence, 96 h, stronger effect = lower value
Method in brief: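 PEO1, PEO4 and PEO1/OlaR ovarian cancer cells, 600 per well, exposed 96 h at 37C to a dilution series. Viability read by CellTiter-Glo luminescence, normalized to DMSO and empty wells; activity summarized as Z-AUC.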

[6] = Primary qHTS for inhibitors of nuclear receptor binding SET domain protein 2 (NSD2) in an RCH-ACV wild type WT cells (2C) (AID 1645877); also: nearly all actives have a fitted effect of over 70% in size
[7] = measured here: PEO1 parental Z-AUC

Sequence of Phospholipid hydroperoxide glutathione peroxidase GPX4 (Homo sapiens) (P36969 whole entry, looked up): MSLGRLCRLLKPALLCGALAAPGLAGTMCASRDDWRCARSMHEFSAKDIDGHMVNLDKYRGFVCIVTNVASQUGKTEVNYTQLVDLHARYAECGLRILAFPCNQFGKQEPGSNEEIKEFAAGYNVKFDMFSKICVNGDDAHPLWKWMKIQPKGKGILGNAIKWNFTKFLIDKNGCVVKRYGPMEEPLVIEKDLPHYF
Sequence of Glutathione peroxidase 1 (Homo sapiens) (P07203 whole entry, looked up): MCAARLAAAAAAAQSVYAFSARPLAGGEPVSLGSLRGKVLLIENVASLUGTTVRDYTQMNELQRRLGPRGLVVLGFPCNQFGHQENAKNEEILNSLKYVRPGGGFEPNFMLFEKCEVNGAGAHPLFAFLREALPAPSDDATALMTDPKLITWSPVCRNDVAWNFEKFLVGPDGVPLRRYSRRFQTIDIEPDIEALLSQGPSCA

SMILES | Potency [1] | Potency [2] | Potency [3] | Potency [4] | Z-AUC [5] | Z-AUC [5, 7] | Z-AUC ([5]; measured here: PEO4 Z-AUC) | Potency [6]
CC(C)n1c(=O)cc(N[C@@H](C)c2ccccc2)[nH]c1=O | inactive | inactive | inactive | inactive | -0.0266 (inactive) | 0.859 | 1.05 | 
Cc1cc(C)c2c(c1)[C@@H](N(Cc1cc(C(F)(F)F)cc(C(F)(F)F)c1)c1nnn(C)n1)CCCN2CC1CCC(C(=O)O)CC1 (some centres undefined) | inactive | inactive | inactive |  | 0.561 (inactive) | 1.04 | 0.634 | 
C=CC(=O)N1CC(N2CCN(C(=O)CNc3cc(C4(C)CC4)c(Cl)cc3O)CC2)C1 | inactive | 23.5 µM (active) | inactive | inactive | -0.243 (inactive) | -0.485 | -0.295 | 
CONC(=O)Nc1ccc(-c2sc3c(c2CN(C)C)c(=O)n(-c2ccc(OC)nn2)c(=O)n3Cc2c(F)cccc2F)cc1 | inactive | inactive | inactive | inactive | 0.387 (inactive) | 0.895 | 0.818 | 
N=C1CCCN1Cc1[nH]c(=O)[nH]c(=O)c1Cl | inactive | inactive |  |  | -0.424 (inactive) | 0.0295 | -0.23 | inactive
O=C(Nc1cccc(C(F)(F)F)c1)c1cccc2cc(Oc3cc(CO)ncn3)ccc12 | inactive | inactive | inactive | inactive | -0.478 (inactive) | -0.0588 | -0.749 | 
COc1ccc2c(c1)C(c1ccc(F)cc1)=C(CN1CCCC1)CO2 | inactive | inactive | inactive |  | -0.385 (inactive) | 0.0924 | 0.0293 | 
CC(=O)N[C@H]1[C@H](O[C@@H]2c3ccc(c(Cl)c3)Oc3cc4cc(c3O[C@@H]3O[C@H](CO)[C@@H](O)[C@H](O)[C@H]3NC(=O)CCCCCCCC(C)C)Oc3ccc(cc3Cl)C[C@H]3NC(=O)[C@H](N)c5ccc(O)c(c5)Oc5cc(O)cc(c5)[C@H](NC3=O)C(=O)N[C@H]4C(=O)N[C@H]3C(=O)N[C@@H]2C(=O)N[C@@H](C(=O)O)c2cc(O)cc(O[C@H]4O[C@H](CO)[C@@H](O)[C@H](O)[C@@H]4O)c2-c2cc3ccc2O)O[C@H](CO)[C@@H](O)[C@@H]1O | inactive | inactive |  | inactive | 0.721 (inactive) | 0.652 | 1.05 | 
CCCNC(=O)c1cn2ncnc(Nc3cc(C(=O)NC4CC4)ccc3C)c2c1C | inactive | inactive | inactive | inactive | -0.306 (inactive) | 0.435 | 0.239 | 
